From PubChem BioAssay AID1159580 (chemical genetic matrix, 2015)
Among all 5,500 compounds or so, about 2,000 (36%) were called active. About 18% were inconclusive and are not listed. The list shows a part of the results. Unmarked numbers belong to inactive results. Cut-off read from the data, not from the text of the source: active = normalized growth mostly below about 0.91 (no sharp cut-off); inconclusive = no clear call, values can overlap the other calls; inactive = mostly above about 0.92.

Experiment: chemical genetic growth profiling, strain panel (AID 1159580);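 note: tested at 20 µM; growth read once vehicle control cultures reached saturation at 30 °C; 1 = growth at the plate median or of vehicle wells; lower values mean less growth of the strain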
Settings: S. cerevisiae deletion strains, growth OD
[1] = locus YAL040C, strain CLN3, active compounds read low
[2] = locus YCL061C, strain MRC1 (second series), active compounds read low
[3] = locus YDR363W, strain ESC2, active compounds read low
[4] = locus YER002W, strain NOP16, active compounds read low
[5] = locus YGR078C, strain PAC10, active compounds read low
[6] = locus YGR229C, strain SMI1, active compounds read low
[7] = locus YNL175C, strain NOP13, active compounds read low
[8] = locus YNL197C, strain WHI3, active compounds read low
[9] = locus YNL224C, strain SQS1, active compounds read low
[10] = locus YNL322C, strain KRE1, active compounds read low
[11] = locus YOR083W, strain WHI5 (second series), active compounds read low
[12] = locus YDR150W, strain NUM1, active compounds read low
[13] = locus YHR030C, strain SLT2, active compounds read low
[14] = locus YJR075W, strain HOC1, active compounds read low
[15] = locus YMR263W, strain SAP30, active compounds read low
[16] = locus YMR307W, strain GAS1, active compounds read low
[17] = locus YPL241C, strain CIN2, active compounds read low

Structure (SMILES): CC(/C=C/c1cccc(Oc2ccc(F)cc2)c1)N(O)C(N)=O (stereo unspecified)
- normalized growth [1]: 0.991
- normalized growth [2]: 0.994
- normalized growth [3]: 0.987
- normalized growth [4]: 1.01
- normalized growth [5]: 1.01
- normalized growth [6]: 1
- normalized growth [7]: 1
- normalized growth [8]: 0.971
- normalized growth [9]: 0.984
- normalized growth [10]: 1.01
- normalized growth [11]: 0.966

Structure (SMILES): Clc1ccc(C2=CSC3=NCCCN23)cc1
- normalized growth (locus YAL013W, strain DEP1, active compounds read low): 0.997
- normalized growth (locus YBR229C, strain ROT2, active compounds read low): 1.02
- normalized growth (locus YDL101C, strain DUN1, active compounds read low): 0.993
- normalized growth [12]: 0.959
- normalized growth (locus YEL061C, strain CIN8, active compounds read low): 1
- normalized growth [5]: 0.992
- normalized growth [6]: 1.01
- normalized growth [13]: 0.986
- normalized growth (locus YHR087W, strain rtc3, active compounds read low): 0.994
- normalized growth (locus YJR043C, strain POL32, active compounds read low): 0.999
- normalized growth [14]: 0.989
- normalized growth (locus YLR039C, strain RIC1, active compounds read low): 0.989
- normalized growth (locus YLR058C, strain SHM2 (second series), active compounds read low): 1.01
- normalized growth (locus YLR085C, strain ARP6, active compounds read low): 1.03
- normalized growth (locus YLR262C, strain YPT6, active compounds read low): 0.998
- normalized growth (locus YML094W, strain GIM5, active compounds read low): 0.993
- normalized growth (locus YMR219W, strain ESC1, active compounds read low): 1.01
- normalized growth [15]: 0.986
- normalized growth [16]: 0.982
- normalized growth (locus YNL153C, strain GIM3, active compounds read low): 0.995
- normalized growth (locus YNL298W, strain CLA4 (second series), active compounds read low): 1.04
- normalized growth [10]: 0.999
- normalized growth (locus YNR030W, strain Alg12, active compounds read low): 1.01
- normalized growth (locus YPL055C, strain LGE1, active compounds read low): 1.03
- normalized growth [17]: 1
- normalized growth (locus YPR135W, strain CTF4, active compounds read low): 1.02

Structure (SMILES): N=C1Sc2ccccc2C2=NCCCN12
- normalized growth [1]: 1.02
- normalized growth [2]: 1.01
- normalized growth [12]: 1.04
- normalized growth [3]: 1.01
- normalized growth [4]: 1.04
- normalized growth [5]: 1.02
- normalized growth [14]: 0.945
- normalized growth [15]: 1.01
- normalized growth [16]: 0.872 (active)
- normalized growth [7]: 1.04
- normalized growth [8]: 1.02
- normalized growth [9]: 1.02
- normalized growth [10]: 1.01
- normalized growth [11]: 0.988
- normalized growth [17]: 1.02

Structure (SMILES): OCCOCCN1CCN(C2=Nc3ccccc3Sc3ccccc32)CC1
- normalized growth (locus YAL021C, strain ccr4, active compounds read low): 1.01
- normalized growth (locus YAL026C, strain drs2, active compounds read low): 1
- normalized growth (locus YAL030W, strain snc1, active compounds read low): 0.992
- normalized growth (locus YBL061C, strain skt5, active compounds read low): 1.02
- normalized growth (locus YBR009C, strain hhf1, active compounds read low): 1.02
- normalized growth (locus YBR023C, strain chs3, active compounds read low): 1.01
- normalized growth (locus YBR171W, strain sec66, active compounds read low): 1
- normalized growth (locus YBR231C, strain swc5, active compounds read low): 1.01
- normalized growth (locus YBR279W, strain paf1, active compounds read low): 1.01
- normalized growth (locus YCL011C, strain gbp2, active compounds read low): 0.993
- normalized growth (locus YCL016C, strain dcc1, active compounds read low): 0.997
- normalized growth (locus YCL069W, strain vba3, active compounds read low): 1.01
- normalized growth (locus YCR088W, strain abp1, active compounds read low): 1
- normalized growth (locus YDL005C, strain med2, active compounds read low): 1
- normalized growth (locus YDL040C, strain nat1, active compounds read low): 1
- normalized growth (locus YDR001C, strain nth1, active compounds read low): 1.01
- normalized growth (locus YDR069C, strain doa4, active compounds read low): 0.998
- normalized growth (locus YDR137W, strain rgp1, active compounds read low): 1
- normalized growth (locus YDR159W, strain sac3, active compounds read low): 1
- normalized growth (locus YDR195W, strain ref2): 0.977
- normalized growth (locus YDR297W, strain sur2, active compounds read low): 0.993
- normalized growth (locus YDR334W, strain swr1, active compounds read low): 1.01
- normalized growth (locus YDR335W, strain msn5, active compounds read low): 1.01
- normalized growth (locus YDR392W, strain spt3, active compounds read low): 1.02
- normalized growth (locus YEL003W, strain gim4, active compounds read low): 1
- normalized growth (locus YEL037C, strain rad23, active compounds read low): 1.01
- normalized growth (locus YEL061C, strain CIN8 (second series), active compounds read low): 1
- normalized growth (locus YER015W, strain faa2, active compounds read low): 1.01
- normalized growth (locus YER016W, strain bim1, active compounds read low): 1.01
- normalized growth (locus YER111C, strain swi4, active compounds read low): 1.01
- normalized growth (locus YER155C, strain BEM2 (second series), active compounds read low): 0.993
- normalized growth (locus YFR010W, strain ubp6, active compounds read low): 1.01
- normalized growth (locus YGL167C, strain pmr1, active compounds read low): 1
- normalized growth (locus YGL173C, strain kem1, active compounds read low): 1
- normalized growth (locus YGL227W, strain vid30, active compounds read low): 0.989
- normalized growth (locus YGL240W, strain doc1, active compounds read low): 0.992
- normalized growth (locus YGL253W, strain hxk2, active compounds read low): 1.02
- normalized growth (locus YHR013C, strain ard1, active compounds read low): 0.982
- normalized growth (locus YHR027C, strain rpn1, active compounds read low): 1
- normalized growth [13]: 0.991
- normalized growth (locus YHR079C, strain IRE1, active compounds read low): 0.994
- normalized growth (locus YHR142W, strain chs7, active compounds read low): 1.02
- normalized growth (locus YJL092W, strain hpr5, active compounds read low): 1.02
- normalized growth (locus YJL095W, strain BCK1 (second series), active compounds read low): 1
- normalized growth (locus YJL095W, strain BCK1, active compounds read low): 0.999
- normalized growth (locus YJL115W, strain asf1, active compounds read low): 1
- normalized growth (locus YJL129C, strain trk1, active compounds read low): 1.02
- normalized growth (locus YJL154C, strain vps35, active compounds read low): 1.03
- normalized growth (locus YJL164C, strain tpk1, active compounds read low): 1.01
- normalized growth (locus YJL166W, strain qcr8, active compounds read low): 1.01
- normalized growth (locus YJL187C, strain SWE1, active compounds read low): 1.01
- normalized growth (locus YJR066W, strain TOR1, active compounds read low): 0.978
- normalized growth (locus YKL160W, strain elf1, active compounds read low): 1
- normalized growth (locus YKR026C, strain gcn3, active compounds read low): 1.02
- normalized growth (locus YKR091W, strain srl3, active compounds read low): 1.01
- normalized growth (locus YLL001W, strain dnm1, active compounds read low): 0.996
- normalized growth (locus YLL026W, active compounds read low): 1
- normalized growth (locus YLL041C, strain sdh2, active compounds read low): 1.02
- normalized growth (locus YLR027C, strain aat2, active compounds read low): 1.01
- normalized growth (locus YLR113W, strain HOG1, active compounds read low): 1
- normalized growth (locus YLR221C, strain rsa3, active compounds read low): 1
- normalized growth (locus YLR258W, strain gsy2, active compounds read low): 1.01
- normalized growth (locus YLR262C, strain YPT6 (second series), active compounds read low): 1.03
- normalized growth (locus YLR320W, strain mms22, active compounds read low): 0.981
- normalized growth (locus YLR342W, strain FKS1, active compounds read low): 1
- normalized growth (locus YLR357W, strain rsc2, active compounds read low): 1.01
- normalized growth (locus YLR370C, strain arc18, active compounds read low): 1.01
- normalized growth (locus YLR384C, strain iki3, active compounds read low): 1.01
- normalized growth (locus YML120C, strain ndi1, active compounds read low): 1.01
- normalized growth (locus YMR058W, strain fet3, active compounds read low): 1.01
- normalized growth (locus YMR125W, strain sto1, active compounds read low): 1.01
- normalized growth (locus YMR129W, active compounds read low): 1.01
- normalized growth (locus YMR205C, strain PFK2, active compounds read low): 0.994
- normalized growth (locus YMR231W, strain pep5, active compounds read low): 1
- normalized growth (locus YNL071W, strain lat1, active compounds read low): 1
- normalized growth (locus YNL183C, strain NPR1, active compounds read low): 0.975
- normalized growth (locus YNL209W, strain ssb2, active compounds read low): 1.01
- normalized growth (locus YNL248C, strain rpa49, active compounds read low): 0.977
- normalized growth (locus YNL322C, strain KRE1 (second series), active compounds read low): 1
- normalized growth (locus YNR049C, strain mso1, active compounds read low): 1.01
- normalized growth (locus YOR001W, strain rrp6, active compounds read low): 0.995
- normalized growth (locus YOR070C, strain gyp1, active compounds read low): 0.995
- normalized growth (locus YOR080W, strain dia2, active compounds read low): 1
- normalized growth (locus YOR083W, strain WHI5, active compounds read low): 0.991
- normalized growth (locus YOR106W, strain vam3, active compounds read low): 0.997
- normalized growth (locus YOR231W, strain MKK1, active compounds read low): 0.981
- normalized growth (locus YOR265W, strain rbl2, active compounds read low): 1
- normalized growth (locus YOR270C, strain vph1, active compounds read low): 1
- normalized growth (locus YOR290C, strain snf2, active compounds read low): 1
- normalized growth (locus YPL051W, strain arl3, active compounds read low): 1.02
- normalized growth (locus YPL078C, strain atp4, active compounds read low): 1.01
- normalized growth (locus YPL106C, strain sse1, active compounds read low): 1.03
- normalized growth (locus YPL240C, strain hsp82, active compounds read low): 1
- normalized growth (locus YPL256C, strain CLN2, active compounds read low): 0.989
